Measured values published in PubChem BioAssay.
Active and inactive are the calls of the source.

What was measured:
[1] = test system: Plasmodium falciparum Sir2 (PF13_0152, Sir2A); assay: pfSir2 binders on small-molecule microarrays, primary screen, biochemical, small-molecule microarray, 635 nm fluorescence (AID 1098); conditions: small-molecule microarray binding, fluorescence 635 nm; higher = more signal;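 further: score merges spot fluorescence intensity with its signal-to-noise ratio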
[2] = small-molecule microarray binders of probe aDKK1, primary screen, biochemical, biotinylated probe, 635/667 nm fluorescence (AID 1099); conditions: higher = more signal;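 further: score merges 667nm spot fluorescence with signal to noise across triplicate slides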
[3] = small-molecule microarray binders of probe aCHRDL2, primary screen, biochemical, biotinylated probe, 635/667 nm fluorescence (AID 1100); conditions: higher = more signal
[4] = splicing luciferase reporter signal modulators, primary screen, spliceosome inhibition project, cell-based, HEK293, splice +/- reporter (AID 1101); conditions: luminescence, 24 h, higher = more signal, called active from +8 up or from −8 down;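 further: HEK293 cells carrying a splicing-competent luciferase reporter gene; test concentration not given here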
[5] = biological target: Fibroblast growth factor 10 (Homo sapiens) (UniProt O15520); assay: FGF10 binders on small-molecule microarrays, primary screen, biochemical, small-molecule microarray, 635 nm fluorescence (AID 1102); conditions: FGF10 binding, fluorescence 635 nm, higher = more signal
Sequence of Fibroblast growth factor 10 (Homo sapiens) (O15520 whole entry, looked up): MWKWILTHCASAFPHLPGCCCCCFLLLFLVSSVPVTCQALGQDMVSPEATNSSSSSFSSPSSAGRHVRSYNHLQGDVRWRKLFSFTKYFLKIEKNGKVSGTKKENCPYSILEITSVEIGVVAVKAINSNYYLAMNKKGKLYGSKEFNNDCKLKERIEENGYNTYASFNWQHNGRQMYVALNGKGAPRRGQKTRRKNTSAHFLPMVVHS

[6] = test system: glycogen synthase kinase-3 (GSK3A per assay name; protocol says GSK3B); assay: GSK3 binders on small-molecule microarrays, primary screen, biochemical, small-molecule microarray, 635 nm fluorescence, GSK3A (AID 1103); conditions: small-molecule microarray binding, fluorescence 635 nm; higher = more signal; further: the record names both GSK3A and GSK3B
[7] = biological target: Epidermal growth factor receptor (Homo sapiens) (UniProt P00533); assay: EGFR binders on small-molecule microarrays, primary screen, biochemical, small-molecule microarray, 635 nm fluorescence (AID 1104); conditions: EGFR binding, higher = more signal;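 further: score merges 667 nm emission intensity with spot signal to noise over triplicate slides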
Sequence of Epidermal growth factor receptor (Homo sapiens) (P00533 whole entry, looked up): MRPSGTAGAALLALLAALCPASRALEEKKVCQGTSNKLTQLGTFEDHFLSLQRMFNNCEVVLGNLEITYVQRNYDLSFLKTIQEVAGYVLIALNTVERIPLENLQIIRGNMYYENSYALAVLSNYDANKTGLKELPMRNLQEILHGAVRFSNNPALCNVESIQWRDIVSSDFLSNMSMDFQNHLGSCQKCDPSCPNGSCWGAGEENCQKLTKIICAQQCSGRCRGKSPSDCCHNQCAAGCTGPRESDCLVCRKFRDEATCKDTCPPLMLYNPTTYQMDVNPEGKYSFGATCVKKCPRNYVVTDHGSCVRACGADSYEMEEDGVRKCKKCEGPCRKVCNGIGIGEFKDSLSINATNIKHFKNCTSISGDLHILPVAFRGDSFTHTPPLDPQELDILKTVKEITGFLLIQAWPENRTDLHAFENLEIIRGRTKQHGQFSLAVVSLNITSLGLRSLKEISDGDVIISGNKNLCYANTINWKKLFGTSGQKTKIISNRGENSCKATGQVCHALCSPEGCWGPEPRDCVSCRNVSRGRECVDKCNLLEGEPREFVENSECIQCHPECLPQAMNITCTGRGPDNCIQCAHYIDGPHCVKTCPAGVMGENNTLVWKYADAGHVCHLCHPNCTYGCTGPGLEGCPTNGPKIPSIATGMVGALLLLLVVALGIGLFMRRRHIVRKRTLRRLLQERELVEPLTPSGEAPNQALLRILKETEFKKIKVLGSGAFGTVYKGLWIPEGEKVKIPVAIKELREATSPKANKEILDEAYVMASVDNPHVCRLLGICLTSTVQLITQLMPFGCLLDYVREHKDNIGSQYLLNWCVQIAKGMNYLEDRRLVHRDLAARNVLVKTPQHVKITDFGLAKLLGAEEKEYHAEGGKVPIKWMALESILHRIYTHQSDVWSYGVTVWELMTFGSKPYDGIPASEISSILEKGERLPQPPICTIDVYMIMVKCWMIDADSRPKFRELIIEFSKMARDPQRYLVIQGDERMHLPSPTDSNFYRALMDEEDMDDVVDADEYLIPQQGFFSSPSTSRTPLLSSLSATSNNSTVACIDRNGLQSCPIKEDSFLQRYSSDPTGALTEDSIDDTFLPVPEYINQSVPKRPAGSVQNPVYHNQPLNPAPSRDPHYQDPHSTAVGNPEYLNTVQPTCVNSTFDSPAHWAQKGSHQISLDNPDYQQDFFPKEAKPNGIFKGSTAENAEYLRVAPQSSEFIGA

[8] = biological target: Follistatin-related protein 3 (Homo sapiens) (UniProt O95633); assay: FSTL3 binders on small-molecule microarrays, primary screen, biochemical, small-molecule microarray, 635 nm fluorescence (AID 1105); conditions: FSTL3 binding, higher = more signal;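 further: score merges emission near 667 nm and signal to noise per printed spot across three slides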
Sequence of Follistatin-related protein 3 (Homo sapiens) (O95633 whole entry, looked up): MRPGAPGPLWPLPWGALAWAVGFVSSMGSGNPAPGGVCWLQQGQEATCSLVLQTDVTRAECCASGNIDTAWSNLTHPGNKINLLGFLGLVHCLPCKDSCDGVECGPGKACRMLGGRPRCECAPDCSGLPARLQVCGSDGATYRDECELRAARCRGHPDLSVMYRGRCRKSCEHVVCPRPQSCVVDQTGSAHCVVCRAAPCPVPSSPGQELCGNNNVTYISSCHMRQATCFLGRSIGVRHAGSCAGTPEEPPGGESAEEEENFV

[9] = biological target: Dickkopf-related protein 1 (Homo sapiens) (UniProt O94907); assay: DKK1 binders on small-molecule microarrays, primary screen, biochemical, small-molecule microarray, 635 nm fluorescence scan (AID 1106); conditions: DKK1 binding, higher = more signal;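 further: score merges emission near 667 nm with signal to noise over three replicate slides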
Sequence of Dickkopf-related protein 1 (Homo sapiens) (O94907 whole entry, looked up): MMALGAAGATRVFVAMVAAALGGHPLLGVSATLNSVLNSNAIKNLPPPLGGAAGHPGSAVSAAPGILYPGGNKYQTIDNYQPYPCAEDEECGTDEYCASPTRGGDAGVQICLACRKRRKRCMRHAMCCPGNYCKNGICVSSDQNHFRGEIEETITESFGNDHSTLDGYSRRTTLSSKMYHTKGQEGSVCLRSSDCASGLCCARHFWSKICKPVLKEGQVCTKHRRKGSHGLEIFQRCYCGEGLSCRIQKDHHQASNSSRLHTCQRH

[10] = test system: Inhibin beta A chain (activin A); assay: INHBA (activin A) binders on microarrays, primary screen, biochemical, small-molecule microarray, 635 nm fluorescence scan (AID 1107); conditions: small-molecule microarray binding, higher = more signal;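 further: mouse activin A protein probed at 4.33 µg/mL on printed slides; score merges bound-protein fluorescence near 667 nm with spot signal-to-noise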
[11] = test system: Human papillomavirus type 1a protein E7 (residues 44-93); assay: HPV1a E7 fragment binders on microarrays, primary screen, biochemical, small-molecule microarray, residues 44-93, 635 nm fluorescence (AID 1108); conditions: small-molecule microarray binding, fluorescence 635 nm; higher = more signal;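 further: E7 fragment applied at 1 µg/mL in TBST for 1 h at 4 C; score combines spot fluorescence with its signal to noise ratio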
[12] = modulators of HCV replicon luciferase signal, primary screen, HCV replication inhibitor project, Huh7 cells, luciferase reporter (AID 1109); conditions: 48 h, higher = more signal;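 further: huh7 hepatoma cells harbouring a luciferase neomycin HCV replicon reporter; luciferase luminescence as measure of HCV replicon replication; test concentration not given here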
[13] = biological target: Left-right determination factor 2 (Homo sapiens) (UniProt O00292); assay: LEFTY2 binders on small-molecule microarrays, primary screen, biochemical, small-molecule microarray, 635 nm fluorescence scan (AID 1110); conditions: LEFTY2 binding, higher = more signal
Sequence of Left-right determination factor 2 (Homo sapiens) (O00292 whole entry, looked up): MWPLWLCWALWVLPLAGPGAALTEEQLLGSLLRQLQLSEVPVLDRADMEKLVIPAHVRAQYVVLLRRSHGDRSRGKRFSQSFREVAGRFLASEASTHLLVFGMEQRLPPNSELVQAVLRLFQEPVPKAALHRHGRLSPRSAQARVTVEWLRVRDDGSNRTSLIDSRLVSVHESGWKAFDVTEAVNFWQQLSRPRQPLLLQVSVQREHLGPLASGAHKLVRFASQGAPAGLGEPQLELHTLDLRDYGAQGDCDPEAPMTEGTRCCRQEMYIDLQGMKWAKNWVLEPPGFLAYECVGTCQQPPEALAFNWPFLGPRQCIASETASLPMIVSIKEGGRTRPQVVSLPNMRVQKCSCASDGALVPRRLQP

[14] = biological target: Calmodulin-1 (Homo sapiens) (UniProt P0DP23); assay: CALM1 binders on microarrays, EGTA buffer, profiling panel, biochemical, small-molecule microarray, Cy5-labelled CALM1 (AID 1111); conditions: Cy5-CALM1 binding fluorescence, higher = more signal;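 further: labelled calmodulin applied in Tris saline Tween buffer holding calcium plus EGTA and DTT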
[15] = biological target: Calmodulin-1 (Homo sapiens) (UniProt P0DP23); assay: calcium-bound CALM1 binders on microarrays, profiling panel, artefact control for SMM control-protein annotation, biochemical, small-molecule microarray, Cy5-labelled CALM1, plus calcium (AID 1112); conditions: Cy5-CALM1 binding fluorescence, higher = more signal;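 further: score merges spot fluorescence with signal to noise from triplicate slides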
[16] = small-molecule microarray binders of probe aWnt5a, primary screen, biochemical, biotinylated probe, 635/667 nm fluorescence (AID 1113); conditions: higher = more signal;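 further: score merges 667 nm fluorescence intensity with signal-to-noise per printed feature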
[17] = small-molecule microarray binders of probe aShh, primary screen, biochemical, biotinylated probe, 635/667 nm fluorescence (AID 1114); conditions: higher = more signal;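 further: probe is biotin-labelled aShh protein from a stem cell growth factor screen; measures binding of labelled protein to compounds printed on the slide; score merges feature fluorescence at 667 nm with signal-to-noise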
[18] = small-molecule microarray binders of probe aNog, primary screen, biochemical, biotinylated probe, 635/667 nm fluorescence (AID 1115); conditions: higher = more signal;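 further: probe is biotinylated aNog protein used at 0.15 µg/mL for 1 h at 4 C; z-score combines 667 nm fluorescence of each spot with its signal to noise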
[19] = biological target: Torsin-1A-interacting protein 1 (Homo sapiens) (UniProt Q5JTV8); assay: LAP1 binders from COS7 cell lysate, primary screen, small-molecule microarray, 635/667 nm fluorescence (AID 1116); conditions: COS7-hLAP1 lysate binding, 635 nm fluorescence, higher = more signal
Sequence of Torsin-1A-interacting protein 1 (Homo sapiens) (Q5JTV8 whole entry, looked up): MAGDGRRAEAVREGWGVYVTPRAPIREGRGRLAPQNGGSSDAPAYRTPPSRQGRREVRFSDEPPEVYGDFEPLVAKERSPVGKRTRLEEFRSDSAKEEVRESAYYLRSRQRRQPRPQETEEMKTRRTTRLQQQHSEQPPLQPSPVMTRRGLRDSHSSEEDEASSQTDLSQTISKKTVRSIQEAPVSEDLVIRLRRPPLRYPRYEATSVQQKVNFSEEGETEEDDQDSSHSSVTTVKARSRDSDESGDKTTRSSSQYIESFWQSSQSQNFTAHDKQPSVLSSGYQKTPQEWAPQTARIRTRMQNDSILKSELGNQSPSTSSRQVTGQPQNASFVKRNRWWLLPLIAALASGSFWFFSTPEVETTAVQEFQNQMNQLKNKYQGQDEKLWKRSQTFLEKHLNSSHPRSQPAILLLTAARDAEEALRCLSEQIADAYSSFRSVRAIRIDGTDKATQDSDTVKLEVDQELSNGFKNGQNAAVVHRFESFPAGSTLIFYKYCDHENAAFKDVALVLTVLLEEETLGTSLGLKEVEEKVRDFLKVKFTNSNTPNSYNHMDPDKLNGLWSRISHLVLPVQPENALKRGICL

[20] = biological target: Alpha-bungarotoxin (Bungarus multicinctus) (UniProt P60615); assay: alpha-bungarotoxin binders on microarray, profiling panel, artefact control for SMM control protein annotation, biochemical, small-molecule microarray, Alexa647 label, 635/667 nm fluorescence (AID 1117); conditions: alpha-BTX-A647 binding fluorescence, higher = more signal
Sequence of Alpha-bungarotoxin (Bungarus multicinctus) (P60615 whole entry, looked up): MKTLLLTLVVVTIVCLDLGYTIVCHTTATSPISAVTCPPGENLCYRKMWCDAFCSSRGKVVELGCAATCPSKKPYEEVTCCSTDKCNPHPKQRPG

Compound | composite z-score [1] | composite z-score [2] | composite z-score [3] | z-score [4] | composite z-score [5] | composite z-score [6] | composite z-score [7] | composite z-score [8] | composite z-score [9] | composite z-score [10] | composite z-score [11] | z-score [12] | composite z-score [13] | composite z-score [14] | composite z-score [15] | composite z-score [16] | composite z-score [17] | composite z-score [18] | composite z-score [19] | composite z-score [20]
CO[C@@H]1C=CCC(=O)N[C@@H](C)C(=O)OC[C@@H](OC)[C@H](C)C=CCC(=O)OC[C@H]1C | 1.27 | -0.266 | -1.14 | 0.175 (inactive) | 0.656 | 0.808 | 1.07 | 1.53 | 1.35 | 1.77 | -0.669 | 0.388 | 1.48 | -1.14 | -1.96 | -0.152 | -0.0035 | 0.109 | 0.037 | 0.373
CCc1cc2c(nc1CC)CCN(CCC(C)=NO[C@@H]1O[C@H](COC(C)=O)[C@@H](OC(C)=O)[C@H](OC(C)=O)[C@H]1OC(C)=O)C2 | 0.8 | -0.0154 | -0.82 | -0.763 (inactive) | 1.14 | 0.642 | 0.905 | 1.32 | 1.32 | 0.703 | 1.31 | -0.998 | 1.3 | -0.199 | -0.502 | 0.0251 | -0.291 | -0.152 | 2.85 | 1.01
CC(CCN1CCc2nc(-c3ccccc3)c(-c3ccccc3)cc2C1)=NO[C@@H](C)c1cc(-c2c(C)cc(C)cc2C)no1 | 0.655 | -0.0029 | 0.77 | -1.56 (inactive) | -0.567 | -0.725 | -0.345 | -0.601 | -0.524 | 0.5 | -0.324 | -1.47 | -0.372 | 0.445 | -0.0323 | -0.256 | -0.428 | -0.0211 | -0.0029 | 1.33
COC(=O)[C@H](C)NC(=O)CCC1CC(OC(=O)NCc2cccc3ccccc23)CC2(CCCC(COC(=O)NCCc3ccccc3OC)O2)O1 (stereo not given in full) | 0.906 | -0.0471 | -0.433 | -0.105 (inactive) | 1.23 | 1.12 | 0.454 | 1.25 | 0.686 | -0.267 | 1.39 | -0.314 | 0.621 | 0.75 | -0.37 | -0.15 | 0.0141 | 0.0356 | 0.787 | 0.638
CO[C@@H]1COC(=O)[C@@H]2CCCN2C(=O)[C@@H](C)COC(=O)CCC[C@H]1C | 0.877 | -0.331 | -0.624 | -1.27 (inactive) | 0.981 | 0.561 | 0.38 | 0.621 | 0.661 | -0.751 | 0.212 | -0.016 | 0.83 | -0.0691 | -0.911 | -0.175 | -0.0553 | -0.346 | 0.883 | 0.482
COC(=O)CC=C[C@@H](C)[C@@H](C=NOC(C)CN1CCCc2nc(C)c(C)cc21)NS(=O)(=O)c1ccc(C)cc1 (stereo not given in full) | 0.268 | 0.219 | -0.296 | 0.218 (inactive) | 0.65 | 0.793 | 0.568 | 1.01 | 0.829 | 0.932 | 1.09 | -1.05 | 0.817 | -0.481 | -0.56 | -0.0758 | 0.213 | -0.0172 | 0.232 | -0.0193
